# Data: PubChem BioAssay (NCATS)
# “And” between values parts separate entries of the source, which are not always exact repeats. Identical values can stand only once. Records with an inconclusive call do not appear. A number with no mark means an inactive call. The source made the active and inactive calls. The call rests on the fitted dose curve; in most records, active means well fitted curve in the direction sought with a large enough effect; inconclusive means small, poorly fitted or top-dose-only effect, or another doubt; inactive means no such curve, though single readings can be large; an effect the other way counts as inactive or inconclusive.
# Experiments:
# [1] = target: Cellular tumor antigen p53 (Homo sapiens) (UniProt P04637); test: Primary qHTS for small molecule compounds that upregulate eGFP-tagged delta133p53alpha (in N-terminal) cells. (AID 2060322); conditions: NCI-H358 eGFP-delta133p53alpha fluorescence, 24 h; activation: hits give high values; further: nearly all actives have a fitted effect of over 75% in size; further: potency means the concentration at half of the fitted maximal effect;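 on activation: cells pre-induced with doxycycline then dosed without doxycycline; series mostly up to about 56 µM; 0% = DMSO vehicle and 100% = reference activator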
# Chain of Cellular tumor antigen p53 (Homo sapiens) (P04637 whole entry, looked up): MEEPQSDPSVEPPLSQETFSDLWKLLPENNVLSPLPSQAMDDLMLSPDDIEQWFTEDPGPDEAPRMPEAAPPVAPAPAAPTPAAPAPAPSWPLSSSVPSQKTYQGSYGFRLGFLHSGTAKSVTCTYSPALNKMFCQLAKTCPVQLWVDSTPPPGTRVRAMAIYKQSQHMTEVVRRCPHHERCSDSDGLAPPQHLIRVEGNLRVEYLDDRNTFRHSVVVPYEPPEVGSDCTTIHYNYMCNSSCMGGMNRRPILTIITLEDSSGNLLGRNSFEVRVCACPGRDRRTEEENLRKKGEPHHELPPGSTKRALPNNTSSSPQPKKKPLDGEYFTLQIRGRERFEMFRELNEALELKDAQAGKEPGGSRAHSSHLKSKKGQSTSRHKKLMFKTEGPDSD
# In short: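 NCI-H358 cells pre-induced 24 h with 10 ng/ml doxycycline for eGFP-delta133p53alpha, plated dox-free and exposed 24 h at 37C to titrated compounds. Fixed, Hoechst-stained; gated GFP peak intensity by laser scanning cytometry, normalized to DMSO (0%) and 57.5 uM 5-azacytidine (100%).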
# [2] = target: Aldehyde dehydrogenase, mitochondrial (Homo sapiens) (UniProt P05091); test: qHTS for Inhibitors of the Aldehyde Dehydrogenase Family (ALDH2) Primary screen (AID 2061308);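 further: plate controls were vehicle for no effect and reference inhibitor for full effect; nearly all actives have a fitted effect of over 55% in size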
# [3] = target: Retinaldehyde dehydrogenase 3 (Homo sapiens) (UniProt P47895); test: qHTS for Inhibitors of the Aldehyde Dehydrogenase Family (ALDH1A3) Primary screen (AID 2061315);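 further: plate controls were DMSO vehicle for no effect and reference inhibitor for full effect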
# [4] = BET inhibitor-based combinations targeting novel dependencies in MECOM-rearranged (r) AML: SET-2 cell line (AID 2202231); conditions: SET-2 AML cells viability, CellTiter-Glo luminescence, 48 h; viability: hits give low values, concentration not given here; further: nearly all actives have a fitted effect of over 35% in size; further: potency means the concentration at half of the fitted maximal effect;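 on viability: plate controls were DMSO treated cells for no effect and wells without cells for full effect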
# In short: (§1)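 Readout: CellTiter-Glo luminescence. Exposure: 48 h, 11 concentrations, 500 cells/well. Metric: AUC and within-line Z-AUC after DMSO/empty-well normalization.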
# [5] = BET inhibitor-based combinations targeting novel dependencies in MECOM-rearranged (r) AML: OCI-AML3 cell line (AID 2202232); conditions: Potency: OCI-AML3 viability; further: nearly all actives have a fitted effect of over 35% in size; further: potency means the concentration at half of the fitted maximal effect;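 on viability (% of control): series mostly up to about 46 µM; plate controls were DMSO vehicle wells for no effect and wells without cells for full effect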
# In short: as §1
# [6] = BET inhibitor-based combinations targeting novel dependencies in MECOM-rearranged (r) AML: MV-4-11 cell line (AID 2202233); further: nearly all actives have a fitted effect of over 45% in size; further: potency means the concentration at half of the fitted maximal effect;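 on viability, % of control: plate controls were DMSO for no effect and blank wells for full effect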
# In short: (§2)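 Seeding density was 500 cells/well, and drug exposure lasted 48 hr under standard culture conditions. Read-out used CellTiter-Glo reagent with a 15 min room-temperature incubation before luminescence measurement; AUC and Z-AUC summarize the normalized responses.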
# [7] = BET inhibitor-based combinations targeting novel dependencies in MECOM-rearranged (r) AML: HNT-34 cell line (AID 2202234); further: nearly all actives have a fitted effect of over 35% in size; further: potency means the concentration at half of the fitted maximal effect;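 on viability (% of control): plate controls were vehicle wells for no effect and cell-free wells for full effect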
# In short: as §2
# [8] = BET inhibitor-based combinations targeting novel dependencies in MECOM-rearranged (r) AML: UCSD-AML1 cell line (AID 2202235); further: nearly all actives have a fitted effect of over 40% in size; further: potency means the concentration at half of the fitted maximal effect;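 on viability (% of control): series mostly up to about 46 µM; plate controls were DMSO vehicle wells for no effect and blank wells for full effect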
# In short: as §2
# [9] = BET inhibitor-based combinations targeting novel dependencies in MECOM-rearranged (r) AML: AML-194 cell line (AID 2202237; further: nearly all actives have a fitted effect of over 40% in size; further: potency means the concentration at half of the fitted maximal effect;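 on viability (% of control): plate controls were vehicle wells for no effect and wells without cells for full effect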)
# In short: as §1
# [10] = BET inhibitor-based combinations targeting novel dependencies in MECOM-rearranged (r) AML: AML-191 cell line (AID 2202236; further: nearly all actives have a fitted effect of over 35% in size; further: potency means the concentration at half of the fitted maximal effect;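 on viability (% of control): plate controls were vehicle wells for no effect and wells without cells for full effect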)
# In short: as §1
SMILES,Potency [1],Potency [2],Potency [3],Potency [4],Potency [5],Potency [6],Potency [7],Potency [8],Potency [9],activation [1],viability [4] [%],Potency [10],viability (% of control) [5],"viability, % of control [6]",viability (% of control) [7],viability (% of control) [9]
CC(C)c1c2cc(-c3ccnc(NC4CCC(NC5CCOCC5)CC4)n3)ccc2nn1C (centres undefined),478 nM (active),inactive,inactive,0.296 µM (active),0.209 µM (active),0.0934 µM (active),0.235 µM (active),0.118 µM (active),0.417 µM (active),,,,,,,
CS(=O)(=O)c1ccc(C2=C(c3ccccc3)C(=O)OC2)cc1,,inactive,inactive,,inactive,inactive,inactive,inactive,inactive,-5.73%,95.1,,,,,
CC(C)CC(=O)Nc1n[nH]c2c1CN(C(=O)C1CCN(C)CC1)C2(C)C,6.11 µM (active) and 4.78 µM (active),inactive,inactive,10.5 µM (active),1.32 µM (active),0.372 µM (active),2.35 µM (active),2.35 µM (active),5.9 µM (active),,,,,,,
Nc1ccc(/C=C/C(=O)NCc2cc3cc(-c4ccc(C(=O)N5CCC(F)(F)CC5)cc4)cc(-c4ccc(F)cc4)c3o2)cn1,,inactive,inactive,,0.525 µM (active),2.35 µM (active),0.742 µM (active),1.18 µM (active),18.6 µM (active),-7%,104,,,,,
CNC1CCC(N(Cc2cccc(-c3ccncc3)c2)C(=O)c2sc3ccccc3c2Cl)CC1 (centres undefined),24.3 µM (active) and 30.1 µM (active),inactive,inactive,26.3 µM (active),18.6 µM (active),16.6 µM (active),26.3 µM (active),,23.5 µM (active),,,20.9 µM (active),,,,
COc1cccc2c1c(O)c(C(=O)N(C)c1ccc(C(F)(F)F)cc1)c(=O)n2C,,inactive,inactive,,inactive,inactive,,inactive,inactive,10.1%,40.7,inactive,,,,
COc1c(C)cc(NC(=O)c2nn(Cc3ccc(F)cc3)c3c2CN(C(=O)c2ccc[nH]2)C[C@]3(C)C(N)=O)cc1C,,inactive,inactive,,,,,,,0.333%,118,,113% [at 8.46 µM],114% [at 8.46 µM],105% [at 8.46 µM],108% [at 8.46 µM]
CCn1c(-c2nonc2N)nc2cncc(CNC3CCNCC3)c21,,inactive,inactive,,1.66 µM (active),2.63 µM (active),,5.9 µM (active),4.68 µM (active),-16.3% and 6.25%,103,1.86 µM (active),,,,
N#Cc1ccnc(N2C(=O)CC[C@H]2C(=O)N(c2cncc(F)c2)[C@H](C(=O)NC2CC(F)(F)C2)c2ccccc2Cl)c1,,inactive,inactive,,inactive,inactive,inactive,,inactive,-19.7% and -8.38%,105,,,,,
CNC(=O)c1ccc(Nc2ncc(C(F)(F)F)c(NCc3nccnc3N(C)S(C)(=O)=O)n2)cc1,12000 nM (active),inactive,inactive,3.32 µM (active),4.68 µM (active),0.296 µM (active),1.86 µM (active),2.63 µM (active),3.72 µM (active),,,,,,,
O=C([C@@H](Cc1cccc(C(F)(F)F)c1)NS(=O)(=O)c1cc(F)c2c(c1)CCNC2)N1CCCC1,,inactive,inactive,,11.8 µM (active),20.9 µM (active),,inactive,inactive,-6.33%,107,inactive,,,,
CC[C@]12C=CCN3CC[C@@]4(c5cc([C@@]6(C(=O)OC)C[C@H]7C[C@@H](C(C)(F)F)CN(Cc8c6[nH]c6ccccc86)C7)c(OC)cc5N(C)[C@H]4[C@@](O)(C(=O)OC)[C@@H]1OC(C)=O)[C@@H]32,199 nM (active),inactive,inactive,0.783 µM (active),0.124 µM (active),0.197 µM (active),,0.139 µM (active),0.139 µM (active),,,0.0698 µM (active),,,,
O=C(Nc1nc2cccc(-c3ccc(CN4CCS(=O)(=O)CC4)cc3)n2n1)C1CC1,43.2 µM (active) and 34.3 µM (active),inactive,inactive,18.6 µM (active),14.8 µM (active),3.32 µM (active),14.8 µM (active),,13.2 µM (active),,,9.34 µM (active),,,,
Cc1cn(CCN2CCN(c3ccccc3-c3cc(C#N)cc(C(=O)NCCCN4CCCC4)c3)CC2)c2ccccc12,,inactive,inactive,23.5 µM (active),18.6 µM (active),20.9 µM (active),18.6 µM (active),,18.6 µM (active),15.8%,,18.6 µM (active),,,,
